# Laboratory results: the antibiotic and cytotoxicity screens of Wong et al. (2023)
# Among all 39,000 compounds or so, about 3,300 (8.5%) were called active. The list comes from a sample in which actives are over-represented; it also holds similar structures and randomly drawn compounds.
# Test system: HepG2
# Test: cytotoxicity call (relative viability < 0.9)
# Details: 10 µM
row,Compound,cytotoxicity call
1,C[C@@H]1CCCCO[C@H](CN(C)C(=O)Nc2ccc(C(F)(F)F)cc2)[C@@H](C)CN([C@H](C)CO)C(=O)c2cc(NS(=O)(=O)c3ccc(Cl)cc3)ccc2O1,inactive
2,C[C@H]1CN([C@@H](C)CO)C(=O)c2cc(NC(=O)C3CCCCC3)ccc2O[C@H]1CN(C)C(=O)Nc1ccc(C(F)(F)F)cc1,inactive
3,C[C@H](CO)N1C[C@H](C)[C@H](CN(C)S(=O)(=O)c2ccc(Cl)cc2)OCCCC[C@H](C)Oc2ccc(NS(=O)(=O)c3ccccc3)cc2C1=O,active
4,COc1ccc(S(=O)(=O)Nc2ccc3c(c2)C(=O)N([C@H](C)CO)C[C@@H](C)[C@H](CN(C)C(=O)Nc2cccc4ccccc24)OCCCC[C@@H](C)O3)cc1,inactive
5,COc1ccc2c3c(n(c2c1)C)[C@@H](CO)N(C[C@]13CCN(CC1)C(=O)c1ccccc1F)C(=O)Nc1ccc(cc1)F,inactive
6,C[C@H]1CN([C@@H](C)CO)C(=O)Cc2cc(NS(=O)(=O)c3ccccc3)ccc2O[C@@H]1CN(C)Cc1ccc(Cl)c(Cl)c1,active
7,CN(C)CCc1cc(Br)c(OCCCNC(=O)/C=C/c2cc(Br)c(OCCN3CCCC3)c(Br)c2)c(Br)c1,active
8,CN(C)c1nc(NCCO)c2cnn(C)c2n1,inactive
9,O=C(O)c1ccc(OC[C@@H](O)CO[C@H](COc2ccc(C(=O)O)cc2)Cn2c3ccccc3c3ccccc32)cc1,inactive
10,NCC1CCN(Cc2ccccc2)CC1,inactive
11,C[C@H]1CN([C@@H](C)CO)C(=O)c2cccc(NC(=O)Nc3cccc4ccccc34)c2O[C@@H]1CN(C)C(=O)Nc1ccc(C(F)(F)F)cc1,active
12,C[C@H](CO)N1C[C@H](C)[C@H](CN(C)C(=O)NC2CCCCC2)OCCCC[C@H](C)Oc2ccc(NC(=O)Nc3ccc(F)cc3)cc2C1=O,inactive
13,O=C(O)Cn1nnc(-c2ccccc2)n1,inactive
14,C[C@@H]1CN([C@H](C)CO)S(=O)(=O)c2ccc(C#CC(C)(C)O)cc2O[C@@H]1CN(C)Cc1ccc(F)cc1,inactive
15,C[C@@H]1CN([C@@H](C)CO)S(=O)(=O)c2ccc(C#CC(C)(C)O)cc2O[C@H]1CN(C)C(=O)CN(C)C,inactive
16,CNCCC=C1c2ccccc2CCc2ccccc21.Cl,active
17,C[C@@H]1CN([C@H](C)CO)C(=O)c2cc(NC(=O)Cc3ccccc3)ccc2O[C@@H]1CN(C)Cc1ccc(C(=O)Nc2ccccc2N)cc1,inactive
18,C[C@@H]1CN([C@H](C)CO)C(=O)c2cc(NC(=O)Nc3ccccc3)ccc2O[C@@H]1CN(C)CC1CCCCC1,inactive
19,C[C@@H]1CN([C@@H](C)CO)C(=O)c2cccc(NC(=O)NC3CCCCC3)c2O[C@@H]1CN(C)Cc1ccc(Cl)c(Cl)c1,inactive
20,C[C@@H]1CCCCO[C@H](CN(C)S(=O)(=O)c2ccc(Cl)cc2)[C@@H](C)CN([C@@H](C)CO)C(=O)c2cc(NC(=O)NC3CCCCC3)ccc2O1,inactive
21,C[C@H]1CN([C@@H](C)CO)C(=O)c2cccc(NC(=O)c3ccc(-c4nccs4)cc3)c2O[C@@H]1CN(C)Cc1ccc(-c2ccccc2)cc1,inactive
